In PubChem BioAssay (NCI):
The panel holds about 83,000 compounds, 20% with a hit somewhere; the sample as a whole holds those more often.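 Each cell line was grown in a 96-well plate and treated with one concentration of compound for 48 hours. Values below 10 were considered active.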 Values without a mark were called inactive. The source made the active and inactive calls.

Tests used:
Experiment in all cases: NCI-60 one-dose screen, 48 h (100 = growth as untreated, 0 = no growth, -100 = all killed)
Conditions in all cases: 10 µM unless noted
[1] = test system: SR leukemia
[2] = test system: RPMI-8226 leukemia
[3] = test system: OVCAR-8 ovarian
[4] = test system: OVCAR-5 ovarian
[5] = test system: OVCAR-4 ovarian
[6] = test system: SK-OV-3 ovarian
[7] = test system: IGROV1 ovarian
[8] = test system: OVCAR-3 ovarian
[9] = test system: HS 578T breast
[10] = test system: NCI/ADR-RES ovarian
[11] = test system: T-47D breast
[12] = test system: BT-549 breast
[13] = test system: MDA-MB-435 melanoma
[14] = test system: SW-620 colon
[15] = test system: MCF7 breast
[16] = test system: HCT-116 colon
[17] = test system: HCC-2998 colon
[18] = test system: KM12 colon

Row | Compound | growth [1] | growth [2] | growth [3] | growth [4] | growth [5] | growth [6] | growth [7] | growth [8] | growth [9] [%] | growth [10] | growth [11] | growth [12] | growth [13] | growth [14] | growth [15] | growth [16] | growth [17] | growth [18] [%]
1 | CC(=O)Oc1cccc(OC(C)=O)c1OC(C)=O | 89.6% | 105% | 106% | 99.9% | 105% | 87% | 101% | 111% | 107 | 108% | 97.1% | 94.3% | 94.6% | 114% | 88.7% | 89.5% | 92.1% | 105
2 | CC1(C)OC2COC3(C(=O)O)OC(C)(C)OC3C2O1 (configuration not stated) | 121% | 109% | 108% | 90.1% | 116% | 103% | 109% | 108% | 101 | 101% | 90.2% | 106% | 93.8% | 98.2% | 99.7% | 114% | 97.6% | 98.4
3 | CC(C)CCN(CCCNc1c2c(nc3ccccc13)CCCC2)CCC(C)C | 5.77% (active) | 56.4% | 91.1% | 83.6% | 66.3% | 94.3% | 81.8% | 93.9% | 87.6 | 87.8% | 98.8% | 91.3% | 89.3% | 79.9% | 69.9% | 63.7% | 69.7% | 105
4 | C=C1C(=O)O[C@H]2[C@H]1CC/C(Cn1cc(-c3ccccc3C(F)(F)F)nn1)=C\CC[C@@]1(C)O[C@@H]21 | 2.59% (active) | -29.4% (active) | -27.1% (active) | -18.6% (active) | -19% (active) | 79.1% | -21.4% (active) | -93.8% (active) | 39.1 | 19.6% | -82.4% (active) | -60.4% (active) | 4.12% (active) | -62.9% (active) | -70.5% (active) | -99.1% (active) | -45.9% (active) | 36.5
5 | CC(C)(C)OC(=O)N1C/C(=C\c2cccs2)C(=O)/C(=C/c2cccs2)C1 | 55.5% | 55.4% | 87.8% | 109% | 82.2% | 90.1% | 83% | 104% | 93.3 | 96.3% | 82.5% | 97.6% | 99.7% | 84.5% | 39.1% | 63.5% | 106% | 97.2
6 | O=C(Nc1ccc(I)cc1)c1cccc([N+](=O)[O-])c1O | 31.6% | 6.95% (active) | 17.1% | 43.4% | 19.1% | -2.55% (active) | 30.4% | 7.89% (active) | 42.6 | 9.57% (active) | 9.64% (active) | 4.69% (active) | 14.2% | 21.7% | 7.91% (active) | 8.14% (active) | 19.9% | 14.1
7 | O=C(O)C(=Cc1c2ccccc2cc2ccccc12)C(=O)O | 102% | 103% | 104% | 112% | 117% | 107% | 111% | 118% | 106 | 98.3% | 90.5% | 105% | 109% | 105% | 97.5% | 97.7% | 100% | 109
8 | COc1cccc2nc(Nc3ccc(NC(=O)c4ccc5ncccc5c4)cc3)ccc12 | 65.7% | 33.4% | 72.3% | 99.3% | 89.7% | 86.4% | 105% | 105% | 66.7 | 86% | 68% | 69.7% | 88.7% | 97.7% | 70.3% | 84.5% | 96.4% | 65.6
9 | O=C(CNc1ccc(Cl)cc1)Nc1ccc(-c2nc3ccccc3s2)cc1 | 11.5% | 46% | 66.4% | 121% | 23.1% | 89.7% | 34.3% | 28.9% | 84.1 | 64.5% | 4.58% (active) | 16.7% | 62.8% | 22.6% | 11.5% | 23.3% | -16.2% (active) | 80.7
